Eight compounds from PubChem BioAssay (NCI) can be followed below.

The panel holds about 83,000 compounds, 20% with a hit somewhere; the sample as a whole holds those more often.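 Percent growth is the endpoint: 0 to 100 indicates growth inhibition (40 means 60% inhibition), 0 means no net growth, and negative values indicate cell death.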 Unmarked numbers belong to inactive results. Active and inactive are the calls of the source. How the source made its calls: active means growth percent below 10; inactive means the rest.

Test systems include HCT-15 colon; HT29 colon; SNB-75 CNS; SNB-19 CNS; U251 CNS; SK-MEL-5 melanoma; UACC-62 melanoma; LOX IMVI melanoma; SK-MEL-28 melanoma; EKVX NSCLC; SN12C renal; UO-31 renal; TK-10 renal; ACHN renal; CAKI-1 renal; CCRF-CEM leukemia; MOLT-4 leukemia; SK-MEL-2 melanoma; A498 renal.
Common to all, as to assay: NCI-60 one-dose screen, 48 h (100 = growth as untreated, 0 = no growth, -100 = all killed)
What all share (details): 10 µM unless noted

Regarding `COC(=O)N[C@H]1CCc2c(Cl)c(OC)c(OC)c(OC)c2-c2ccc(SC)c(=O)cc21`, the growth with HCT-15 colon is 9.73% (active); in the assay with HT29 colon, 13%; with SNB-75 CNS, 28%; with SNB-19 CNS, 26.3%; with U251 CNS it was 21.5%; in the assay with SK-MEL-5 melanoma, -37.4% (active). For the same compound, the growth in the assay with UACC-62 melanoma was 36.9%; in the assay on LOX IMVI melanoma, 13.3%; with SK-MEL-28 melanoma, 60.8%; with EKVX NSCLC, 47.8%; with SN12C renal, 21.1%; in the assay on UO-31 renal, 22.7%. Also, the growth in the assay with TK-10 renal is 45.9%; with ACHN renal, 30.9%; with CAKI-1 renal, 15.1%; with CCRF-CEM leukemia it was 1.53% (active); in the assay with MOLT-4 leukemia it was 3.99% (active).

As to `COc1cc(-c2cc(-c3ccc(N(C)C)cc3)nc(N3CCOCC3)c2C#N)cc(OC)c1OC`, the growth in the assay with HCT-15 colon was 44.1%; with HT29 colon, 12.1%; in the assay with SNB-75 CNS, 25.3%; in the assay on SNB-19 CNS it was 45%; in the assay with U251 CNS, 24.2%; with SK-MEL-5 melanoma, 3.48% (active). The growth with UACC-62 melanoma is -39% (active); with LOX IMVI melanoma, -58.6% (active); in the assay on SK-MEL-28 melanoma it was 65.4%; in the assay on SK-MEL-2 melanoma it was 34.5%; in the assay on EKVX NSCLC it was 51.2%; with SN12C renal, 53.4%. Further, the growth in the assay on UO-31 renal was 54.8%; with TK-10 renal it was 38.4%; in the assay with ACHN renal, 46.1%; with CAKI-1 renal, 29.8%; with A498 renal, 75.5%; in the assay on CCRF-CEM leukemia it was 30.3%.

`O=C(Nc1ncc(Cc2cc(Cl)ccc2Cl)s1)c1cccs1`: the growth with HCT-15 colon is 23.5%; with HT29 colon it was 24.3%; in the assay on SNB-75 CNS, 72.5%; in the assay on SNB-19 CNS it was 72.9%; in the assay on U251 CNS, 51.8%; in the assay on SK-MEL-5 melanoma, 42.9%. For the same compound, the growth is 36.7% in the assay on UACC-62 melanoma; 43.3% in the assay with LOX IMVI melanoma; 63.7% in the assay with SK-MEL-28 melanoma; 50.5% in the assay on SK-MEL-2 melanoma; 64% with EKVX NSCLC; 65.4% in the assay with SN12C renal. Besides, the growth with UO-31 renal was 62.5%; with TK-10 renal, 68.4%; in the assay on ACHN renal it was 60.8%; in the assay with CAKI-1 renal, 42.4%; in the assay on A498 renal, 65.3%; in the assay on CCRF-CEM leukemia, 49.6%. In the assay with MOLT-4 leukemia, the growth is 63.2%.

As for `Cn1ccnc1C(=O)/C=C/c1ccc(CC(=O)NC2CCCCC2)cc1`, the growth with HCT-15 colon is 33.1%; in the assay with HT29 colon it was 15.3%; with SNB-75 CNS, 3.39% (active); with SNB-19 CNS, 46.2%; in the assay on U251 CNS it was 31.4%; with SK-MEL-5 melanoma, 71.3%. In addition, the growth in the assay on UACC-62 melanoma was 73.4%; in the assay with LOX IMVI melanoma, 44.5%; with SK-MEL-28 melanoma it was 92.3%; in the assay on SK-MEL-2 melanoma it was 108%; with EKVX NSCLC it was 77.4%; in the assay with SN12C renal, 61.2%. In addition, the growth in the assay on UO-31 renal is 60.4%; with TK-10 renal, 94.8%; in the assay with ACHN renal it was 81.3%; in the assay on CAKI-1 renal, 66.9%; with CCRF-CEM leukemia, 33.5%; with MOLT-4 leukemia, 67.7%.

Regarding `CCOC(=O)c1ccc2c(c1)ncn2-c1ccc(NC(=O)Nc2cccc(C)c2)cc1`, the growth in the assay with HCT-15 colon was 13.6%; with HT29 colon it was 49.1%; in the assay with SNB-75 CNS, 87.6%; with SNB-19 CNS, 49.8%; in the assay on U251 CNS it was 46.1%; with SK-MEL-5 melanoma it was 83.2%. Also, the growth in the assay with UACC-62 melanoma was 71.3%; with LOX IMVI melanoma, 5.37% (active); in the assay on SK-MEL-28 melanoma, 88.7%; in the assay on EKVX NSCLC, 84.7%; in the assay on SN12C renal, 69.6%; in the assay with UO-31 renal, 66.6%. Besides, the growth was 123% with TK-10 renal; 66.7% in the assay on ACHN renal; 74.6% with CAKI-1 renal; 45.8% with CCRF-CEM leukemia; 43.2% with MOLT-4 leukemia.

As for `O=C(Nc1ccc(-c2ccc3c(c2)NC(=O)/C3=C\c2ccc[nH]2)cc1)NC1CC1`, the growth was 88.3% with HCT-15 colon; 88% in the assay on HT29 colon; 89.8% in the assay on SNB-75 CNS; 92.6% in the assay with SNB-19 CNS; 75% in the assay on U251 CNS; 94% with SK-MEL-5 melanoma. Further, the growth in the assay with UACC-62 melanoma was 97.7%; in the assay on LOX IMVI melanoma, 89.3%; with SK-MEL-28 melanoma it was 111%; in the assay with SK-MEL-2 melanoma it was 112%; in the assay with EKVX NSCLC it was 47.5%; in the assay on SN12C renal, 101%. The growth is 88.2% in the assay on UO-31 renal; 108% with TK-10 renal; 101% in the assay on ACHN renal; 99.9% in the assay on CAKI-1 renal; 86.1% with CCRF-CEM leukemia; 94.2% in the assay on MOLT-4 leukemia.

As for `Cc1ccc(NC(=O)c2cc(-c3nc4ccccc4s3)c(=O)n(NS(=O)(=O)c3ccc(Cl)cc3)c2N)cc1`, the growth with HCT-15 colon was 96%; in the assay with HT29 colon, 108%; in the assay on SNB-75 CNS, 77.5%; in the assay on SNB-19 CNS, 101%; with U251 CNS, 104%; with SK-MEL-5 melanoma it was 97.8%. In addition, the growth with UACC-62 melanoma was 93.2%; with LOX IMVI melanoma, 102%; with SK-MEL-28 melanoma it was 115%; with SK-MEL-2 melanoma, 103%; with EKVX NSCLC it was 92.1%; in the assay on SN12C renal, 101%. The growth with UO-31 renal is 83.9%; in the assay with TK-10 renal it was 136%; with ACHN renal, 108%; with CAKI-1 renal, 85.1%; in the assay with CCRF-CEM leukemia, 104%; in the assay on MOLT-4 leukemia, 97.9%.

Take `OCc1cnc2ccccc2c1NC1CCCCCC1`: the growth in the assay with HCT-15 colon is 98.4%; in the assay with HT29 colon, 92.1%; in the assay on SNB-75 CNS, 91.4%; in the assay on SNB-19 CNS, 94.4%; with U251 CNS, 92.6%; with SK-MEL-5 melanoma, 59.7%. In addition, the growth with UACC-62 melanoma is 81.7%; with LOX IMVI melanoma it was 89.2%; in the assay with SK-MEL-28 melanoma, 102%; with SK-MEL-2 melanoma, 100%; in the assay on EKVX NSCLC, 78.7%; with SN12C renal, 93.8%. In addition, the growth in the assay with UO-31 renal was 67.1%; in the assay on TK-10 renal, 96.2%; in the assay with ACHN renal, 92.3%; with CAKI-1 renal, 73.1%; in the assay on A498 renal, 79.4%; with CCRF-CEM leukemia, 85.1%. For the same compound, the growth in the assay with MOLT-4 leukemia was 91.5%.
